Pf growth 96h – P. falciparum growth inhibition at 96 hour, primary screen for plastid delayed-death inhibitors | P. falciparum luciferase reporter growth, 96 h | Potency, µM (series often up to 28.7 µM), usual class: inhibitors | 6.9% of 320,000 active
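Luminescence readout: decreased luciferase signal marks inhibited growth of reporter-expressing P. falciparum in infected red cells (2% hematocrit, 0.05% parasitemia final), exposed to compound two generations (96 h, 37 C, 5% CO2).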
Shiga inhibitor – Shiga toxin inhibition. 9.2% of 290,000 active. inhibition, % at 38.7 µM. Vero cells, Shiga toxin protein synthesis inhibition reporter; in the data active means inhibition mostly above about 28%, no sharp cut-off; inactive means mostly below about 43%
Pf growth 48h – inhibits P. falciparum growth in the first generation, 48 h | P. falciparum luciferase growth in erythrocytes, 48 h | AID 504832 | Potency, µM (series often up to 28.7 µM), hits mostly inhibitors | 5.9% of 310,000 active
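Read-out is firefly luciferase luminescence from an integrated reporter in P. falciparum, so falling signal marks reduced parasite growth. Infected erythrocytes were at 2% hematocrit and 0.1% parasitemia (final) in Albumax-supplemented RPMI 1640.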
CHX counter – counter-screen hit for Shiga toxin inhibitors, cycloheximide; cell reporter, cycloheximide protein synthesis inhibition counterscreen; max response, %; 12% of 300,000 active; in the data active means max response mostly above about 13%, no sharp cut-off; inactive means mostly below about 14%; further: read at 38.3 µM for the half of the compounds with a filed dose
HCV inh – HCV inhibition; Huh7.5.1 HCVcc-Cre infection, luciferase reporter, 44 h; Potency, µM (highest dose often 41.8 µM), usual class: inhibitors; 3.4% of 340,000 active; AID 651820
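Antiviral activity was scored by luciferase reporter output from cells infected with HCVcc-Cre (~0.5 moi) in presence of compound, 44 h infection period, cells seeded 1,000/well 4 h prior.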
AMA1-RON2 inh – inhibitors of Plasmodium falciparum AMA1-RON2 interaction; AlphaScreen AMA1-biotinylated RON2 peptide binding; Potency, µM (titrated, usually from 58.2 µM), actives largely listed as inhibitors; 0.2% of 360,000 active; AID 720542; further: nearly all actives have a fitted effect of over 45% in size
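AMA1 (3D7) with his tag at 25 nM final met compounds first, then biotinylated RON2 peptide at 25 nM; detection used donor plus acceptor beads, 10 µg/mL apiece, read by AlphaScreen after 30 min at room temperature.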
Each line names hits and unclear results; the compound was inactive in the other large screens. In the library only some 21% were active in any assay of this set; here they are far more common. Unless noted, the call rests on the fitted dose curve; in most records, active means well fitted curve in the direction sought with a large enough effect; inconclusive means small, poorly fitted or top-dose-only effect, or another doubt; inactive means no such curve, though single readings can be large; an effect the other way counts as inactive or inconclusive.

O=C(CSc1ccc(-c2ccccc2)nn1)c1ccccc1	Shiga inhibitor 60, CHX counter 42
COc1ccc(S(=O)(=O)N2c3ccccc3OCC2C)cc1 (stereo unspecified)	Pf growth 96h inconclusive, Pf growth 48h inconclusive, HCV inh inconclusive
O=C1C(=Cc2ccccn2)CCc2ccccc21	none (no result: Pf growth 96h, Shiga inhibitor, Pf growth 48h, CHX counter, HCV inh)
O=c1[nH]c(C2CCCN(S(=O)(=O)c3cccc(F)c3)C2)nc2c1nnn2Cc1ccccc1 (stereo unspecified)	Pf growth 96h inconclusive, Pf growth 48h 7.4µM
N#C/C(=N\Nc1ccccc1F)C(=N)N1CCCCC1	Shiga inhibitor 114, CHX counter 51
COC(C[C@@H](O)CC(=O)[C@@H](C)OCc1ccccc1)OC	none
O=C(Nc1ccc(Cl)cn1)c1cccc(S(=O)(=O)N2CCCCCC2)c1	none (no result: Pf growth 96h, Shiga inhibitor, Pf growth 48h, CHX counter, HCV inh)
Cc1c2cnn(CC(=O)N3CCC4(CC3)OCCO4)c(=O)c2c(C)n1Cc1ccccc1	none
Cc1ccc(Cl)cc1NC(=O)CCC(=O)NCc1ccco1	Pf growth 96h inconclusive
CCCCCN(C(=O)CCC(=O)OCC(=O)N(C)c1ccccc1)c1c(N)n(CCCC)c(=O)[nH]c1=O	none (no result: Shiga inhibitor, CHX counter)
COc1ccc(NS(=O)(=O)c2cc(N/C(=N\S(=O)(=O)c3ccccc3)c3ccc(F)cc3)ccc2Cl)cc1	Pf growth 96h 10.4µM, Pf growth 48h inconclusive, HCV inh inconclusive
O=C(CSC1=NCCS1)Nc1ccc(F)cc1	none
O=C(NCCc1c[nH]c2ccccc12)c1ccccc1O	Shiga inhibitor 29.5, CHX counter 38.5 (no result: Pf growth 96h, Pf growth 48h, HCV inh, AMA1-RON2 inh)
CC1CN(C(=O)CCC(=O)N2CCN(c3cccc(C(F)(F)F)c3)CC2)c2ccccc2O1 (stereo unspecified)	Pf growth 48h inconclusive, HCV inh inconclusive
COc1cccc(/C=C/C(=O)Nc2ccc(N3CCOCC3)cc2)c1OC	CHX counter 18
C=CCn1c(SCC(=O)Nc2ccc3c(c2)OCCO3)nc2cc(C(=O)O)ccc2c1=O	none (no result: Shiga inhibitor, CHX counter)
O=C(CNS(=O)(=O)c1c(F)cccc1F)NC1CCCc2ccccc21 (stereo unspecified)	none (no result: Pf growth 96h, Shiga inhibitor, Pf growth 48h, CHX counter)
CCOC(=O)CSC1=NC(=O)/C(=C/c2ccc(Br)cc2)S1	Shiga inhibitor 60, CHX counter 30
CN(C)c1ccc(/C=C/C(=O)c2ccc3c(c2)OCO3)cc1	none (no result: Shiga inhibitor, CHX counter)
COc1ccc(N2CCN(C(CNC(=O)C3CCCCC3)c3ccco3)CC2)cc1 (stereo unspecified)	Pf growth 96h inconclusive, Pf growth 48h 13.1µM (no result: Shiga inhibitor, CHX counter)
CCNC(=O)C1(C)CCCN(Cc2ccc3ccccc3c2Br)C1 (stereo unspecified)	none (no result: Pf growth 96h, Shiga inhibitor, Pf growth 48h, CHX counter, HCV inh)
Cc1cc([N+](=O)[O-])ccc1NC(=O)CCC(=O)N1CCCCCC1	none
COc1ccccc1C(=O)NNC(=O)c1ccc(Br)o1	Shiga inhibitor 82, CHX counter 44
CC(=O)N1C(=O)N(C(C)=O)C2C1N(C)C(=O)N2C(C)=O (stereo unspecified)	none
O=C(CC[C@H]1O[C@@H](n2cnc3c(NC(=O)c4ccccc4)ncnc32)[C@H](O)[C@@H]1O)NCc1ccc2c(c1)OCO2	none (no result: Pf growth 96h, Shiga inhibitor, Pf growth 48h, CHX counter, HCV inh)
COc1ccc(C(=O)Nc2cccc(-c3cc4ccccc4oc3=O)c2)cc1[N+](=O)[O-]	Pf growth 48h 13µM, HCV inh inconclusive
COC(=O)c1cc(OC)c(OC)cc1NC(=O)c1cc(C(C)(C)C)oc1C	Pf growth 96h inconclusive, Pf growth 48h 2.9µM
Brc1cc2c(cc1/C=N/Nc1nc3ccccc3s1)OCO2	Shiga inhibitor 28, CHX counter 21
CCOC(=O)[C@]12CCC=C1N(CCC1=CCCCC1)C(=O)[C@H](CC(=O)NCCCCc1ccccc1)C2	none (no result: Pf growth 96h, Shiga inhibitor, Pf growth 48h, CHX counter, HCV inh)
CN(C)CCCNC(=O)/C(=C\c1ccc(-c2cccc([N+](=O)[O-])c2)o1)NC(=O)c1ccccc1	Pf growth 48h inconclusive, HCV inh inconclusive
C[C@H](O)[C@@H]1CN2CCc3c([nH]c4ccccc34)[C@@H]2C[C@@H]1N(C)C(=S)Nc1ccc(C#N)cc1	none (no result: Pf growth 96h, Shiga inhibitor, Pf growth 48h, CHX counter, HCV inh)
COc1cc2c(cc1OC)C(Cc1ccc(O)cc1)NCC2 (stereo unspecified)	none
C/C(=N\NC(=O)c1cccc(C)c1O)c1ccc(NC(=O)Cc2ccccc2)cc1	Shiga inhibitor 45, CHX counter 39
